Laboratory results taken from PubChem BioAssay AID1159580 (chemical genetic matrix, 2015).
Screen size: about 5,500 compounds; about 2,000 (36%) were called active. Roughly 18% stayed inconclusive and do not appear here. Rule as the data show it: active = normalized growth mostly below about 0.91 (no sharp cut-off); inconclusive = no clear call, values can overlap the other calls; inactive = mostly above about 0.92. The list shows a part of the results.

Experiment: chemical genetic growth profiling, strain panel (AID 1159580);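 also: tested at 20 µM; growth read once vehicle control cultures reached saturation at 30 °C; 1 = growth at the plate median or of vehicle wells; lower values mean less growth of the strain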
Details: growth OD

Measured: normalized growth

COc1cccc2c1CCC1=CC(=O)CC[C@@]12C
inactive: S. cerevisiae deletion strains, locus YJR075W, strain HOC1, active compounds read low 0.973 | S. cerevisiae deletion strains, locus YKL009W, strain mrt4, active compounds read low 0.98 | S. cerevisiae deletion strains, locus YKL068W, active compounds read low 1 | S. cerevisiae deletion strains, locus YKL085W, strain MDH1 (second series), active compounds read low 0.982 | S. cerevisiae deletion strains, locus YKL085W, strain MDH1, active compounds read low 0.982 | S. cerevisiae deletion strains, locus YKL160W, strain elf1, active compounds read low 1 | S. cerevisiae deletion strains, locus YKL190W, strain CNB1, active compounds read low 1.01 | S. cerevisiae deletion strains, locus YKR001C, strain vps1, active compounds read low 0.986 | S. cerevisiae deletion strains, locus YKR026C, strain gcn3, active compounds read low 0.994 | S. cerevisiae deletion strains, locus YKR091W, strain srl3, active compounds read low 0.998 | S. cerevisiae deletion strains, locus YLL001W, strain dnm1, active compounds read low 1 | S. cerevisiae deletion strains, locus YLL026W, active compounds read low 0.992 | S. cerevisiae deletion strains, locus YLL041C, strain sdh2, active compounds read low 0.995 | S. cerevisiae deletion strains, locus YLR027C, strain aat2, active compounds read low 1.01 | S. cerevisiae deletion strains, locus YLR039C, strain RIC1, active compounds read low 1.1 | S. cerevisiae deletion strains, locus YLR058C, strain SHM2, active compounds read low 0.993 | S. cerevisiae deletion strains, locus YLR102C, strain apc9, active compounds read low 0.993 | S. cerevisiae deletion strains, locus YLR221C, strain rsa3, active compounds read low 0.988 | S. cerevisiae deletion strains, locus YLR258W, strain gsy2, active compounds read low 0.999 | S. cerevisiae deletion strains, locus YLR262C, strain YPT6 (second series), active compounds read low 1.05 | S. cerevisiae deletion strains, locus YLR262C, strain YPT6, active compounds read low 1.1 | S. cerevisiae deletion strains, locus YLR268W, strain sec22, active compounds read low 0.973 | S. cerevisiae deletion strains, locus YLR320W, strain mms22, active compounds read low 1 | S. cerevisiae deletion strains, locus YLR330W, strain CHS5, active compounds read low 0.998 | S. cerevisiae deletion strains, locus YLR342W, strain FKS1 (second series), active compounds read low 0.941 | S. cerevisiae deletion strains, locus YLR342W, strain FKS1, active compounds read low 0.997 | S. cerevisiae deletion strains, locus YLR357W, strain rsc2, active compounds read low 1.02 | S. cerevisiae deletion strains, locus YLR370C, strain arc18, active compounds read low 0.99 | S. cerevisiae deletion strains, locus YLR371W, strain rom2, active compounds read low 0.988 | S. cerevisiae deletion strains, locus YLR384C, strain iki3, active compounds read low 1.02 | S. cerevisiae deletion strains, locus YLR418C, strain cdc73, active compounds read low 0.9 | S. cerevisiae deletion strains, locus YML016C, strain PPZ1, active compounds read low 0.989 | S. cerevisiae deletion strains, locus YML032C, strain rad52, active compounds read low 0.988 | S. cerevisiae deletion strains, locus YML120C, strain ndi1, active compounds read low 0.988 | S. cerevisiae deletion strains, locus YML124C, strain tub3, active compounds read low 0.988 | S. cerevisiae deletion strains, locus YMR058W, strain fet3, active compounds read low 1 | S. cerevisiae deletion strains, locus YMR078C, strain ctf18, active compounds read low 0.985 | S. cerevisiae deletion strains, locus YMR125W, strain sto1, active compounds read low 1 | S. cerevisiae deletion strains, locus YMR129W, active compounds read low 0.991 | S. cerevisiae deletion strains, locus YMR205C, strain PFK2, active compounds read low 1 | S. cerevisiae deletion strains, locus YMR223W, strain ubp8, active compounds read low 0.964 | S. cerevisiae deletion strains, locus YMR231W, strain pep5, active compounds read low 1 | S. cerevisiae deletion strains, locus YMR263W, strain SAP30, active compounds read low 0.978 | S. cerevisiae deletion strains, locus YMR307W, strain GAS1, active compounds read low 0.957 | S. cerevisiae deletion strains, locus YNL067W, strain RPL9B, active compounds read low 0.984 | S. cerevisiae deletion strains, locus YNL071W, strain lat1, active compounds read low 1 | S. cerevisiae deletion strains, locus YNL128W, strain TEP1, active compounds read low 1.01 | S. cerevisiae deletion strains, locus YNL153C, strain GIM3, active compounds read low 0.989 | S. cerevisiae deletion strains, locus YNL209W, strain ssb2, active compounds read low 1.02 | S. cerevisiae deletion strains, locus YNL233W, strain BNI4, active compounds read low 0.988 | S. cerevisiae deletion strains, locus YNL248C, strain rpa49, active compounds read low 1.01 | S. cerevisiae deletion strains, locus YNL250W, strain rad50, active compounds read low 0.997 | S. cerevisiae deletion strains, locus YNL271C, strain bni1, active compounds read low 0.985 | S. cerevisiae deletion strains, locus YNL298W, strain CLA4, active compounds read low 0.969 | S. cerevisiae deletion strains, locus YNL307C, strain MCK1, active compounds read low 0.933 | S. cerevisiae deletion strains, locus YNL322C, strain KRE1 (second series), active compounds read low 1.01 | S. cerevisiae deletion strains, locus YNL322C, strain KRE1, active compounds read low 1 | S. cerevisiae deletion strains, locus YNR049C, strain mso1, active compounds read low 1.02 | S. cerevisiae deletion strains, locus YNR052C, strain pop2, active compounds read low 0.996 | S. cerevisiae deletion strains, locus YOL006C, strain TOP1, active compounds read low 0.863 | S. cerevisiae deletion strains, locus YOL012C, strain htz1 1.1 | S. cerevisiae deletion strains, locus YOL147C, strain pex11, active compounds read low 0.982 | S. cerevisiae deletion strains, locus YOR001W, strain rrp6, active compounds read low 1.02 | S. cerevisiae deletion strains, locus YOR061W, strain CKA2, active compounds read low 0.996 | S. cerevisiae deletion strains, locus YOR069W, strain VPS5, active compounds read low 1 | S. cerevisiae deletion strains, locus YOR070C, strain gyp1, active compounds read low 1 | S. cerevisiae deletion strains, locus YOR080W, strain dia2, active compounds read low 1 | S. cerevisiae deletion strains, locus YOR083W, strain WHI5, active compounds read low 1.01 | S. cerevisiae deletion strains, locus YOR106W, strain vam3, active compounds read low 1.01 | S. cerevisiae deletion strains, locus YOR136W, strain idh2, active compounds read low 0.992 | S. cerevisiae deletion strains, locus YOR144C, strain elg1, active compounds read low 0.991 | S. cerevisiae deletion strains, locus YOR184W, strain ser1, active compounds read low 0.913 | S. cerevisiae deletion strains, locus YOR265W, strain rbl2, active compounds read low 1 | S. cerevisiae deletion strains, locus YOR270C, strain vph1, active compounds read low 0.915 | S. cerevisiae deletion strains, locus YOR290C, strain snf2, active compounds read low 1.02 | S. cerevisiae deletion strains, locus YOR316C, strain cot1, active compounds read low 0.99 | S. cerevisiae deletion strains, locus YPL051W, strain arl3, active compounds read low 1 | S. cerevisiae deletion strains, locus YPL055C, strain LGE1, active compounds read low 0.946 | S. cerevisiae deletion strains, locus YPL078C, strain atp4, active compounds read low 1 | S. cerevisiae deletion strains, locus YPL106C, strain sse1, active compounds read low 1.02 | S. cerevisiae deletion strains, locus YPL240C, strain hsp82, active compounds read low 0.995 | S. cerevisiae deletion strains, locus YPL241C, strain CIN2, active compounds read low 1 | S. cerevisiae deletion strains, locus YPR119W, strain clb2, active compounds read low 0.989 | S. cerevisiae deletion strains, locus YPR141C, strain kar3, active compounds read low 0.997 | S. cerevisiae deletion strains, locus YPR163C, strain tif3, active compounds read low 0.979 | S. cerevisiae deletion strains, locus YPR167C, strain met16, active compounds read low 0.983 | S. cerevisiae deletion strains, strain wtn01, active compounds read low 0.96 | S. cerevisiae strains, strain wild type, active compounds read low 1.01
